In PubChem BioAssay AID1851 (National Center for Advancing Translational Sciences (NCATS), 2009) one finds activity, negative = inhibition and AC50 data, which are given here for 100 compounds.

Among all 16,000 compounds or so, about 5,100 (32%) were called active. Not shown: some 25% with an inconclusive outcome. Some of the results follow. A number with no mark means an inactive call. Calls come from the whole dose curve; as a rule, active = well fitted curve in the direction sought with a large enough effect; inconclusive = small, poorly fitted or top-dose-only effect, or effect the other way; inactive = no such curve, though single readings can be large or run the other way.
% is set by controls: 0 for no effect and ±100 for the full control effect.

Chain of Cytochrome P450 3A4 (Homo sapiens) (P08684 whole entry, looked up): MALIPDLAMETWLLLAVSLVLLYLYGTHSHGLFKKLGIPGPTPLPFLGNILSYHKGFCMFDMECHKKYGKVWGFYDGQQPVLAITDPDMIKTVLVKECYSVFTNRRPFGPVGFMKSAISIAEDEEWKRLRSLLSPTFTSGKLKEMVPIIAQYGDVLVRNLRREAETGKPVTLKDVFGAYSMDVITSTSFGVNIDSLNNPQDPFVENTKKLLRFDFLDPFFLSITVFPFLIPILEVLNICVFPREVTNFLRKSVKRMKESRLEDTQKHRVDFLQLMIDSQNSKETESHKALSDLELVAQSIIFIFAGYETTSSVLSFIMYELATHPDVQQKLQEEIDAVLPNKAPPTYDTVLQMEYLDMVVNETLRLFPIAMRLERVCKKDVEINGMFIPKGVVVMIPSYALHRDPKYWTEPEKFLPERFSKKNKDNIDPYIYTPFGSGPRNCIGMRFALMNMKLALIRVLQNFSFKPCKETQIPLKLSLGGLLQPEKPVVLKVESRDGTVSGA

This assay concerns the target Cytochrome P450 3A4 (Homo sapiens) (UniProt P08684). Put plainly: Cytochrome panel assay with activity outcomes. To be noted: recombinant CYP, pro-luciferin dealkylation, luminescence, p450-cyp3a4; series mostly up to 57.1 µM.
As to `CN(C)S(=O)(=O)Nc1ccccn1`, the activity, negative = inhibition is -8.58% [at 11.4 µM]. On to `CCn1c(CCNC(=O)c2ccccc2Cl)n[nH]c1=S`, for which the AC50 result is “inactive”. On the same count and under the same terms, the figure for `O=C(NCc1ccccc1)c1onc(CSc2ccc(F)cc2)c1C(=O)NCCCN1CCOCC1` is 2.51 µM (active); for `CC1=C(C)/C(=N\OC(=O)/C=C/c2ccccc2)C=CC1=O` it is “inactive”. The same measure, in the same setting: the entry for `COc1ccc(C(C)=O)c(OC(=O)c2ccco2)c1` is “inactive”. In the case of `COCCn1c(C)cc2c(c1=O)C(c1ccccc1F)C(C#N)=C(N)O2` (stereo not given), the AC50 was 5.62 µM (active). On the same count and under the same terms, the entry for `C=CCNC(=S)N1CCN(c2ncc3c(=O)c(C(=O)O)cn(CC)c3n2)CC1` is “inactive”. Consider `O=C(NCc1cccc(C(F)(F)F)c1)c1cc(Cl)cc(Cl)c1`, for which the AC50 was 14.1 µM (active). As to `CO/N=C(\C(=O)N[C@@H]1C(=O)N2C(C(=O)O)=C(COC(C)=O)CS[C@@H]12)c1csc(N)n1`, the AC50 entry was “inactive”.

With `O=C(O)Cc1cc(I)c(Oc2ccc(O)c(I)c2)c(I)c1`, the AC50 entry is “inactive”. The same measure, in the same setting: the figure for `C=CCn1c(Cc2ccc(OC)cc2)nnc1SCC(=O)c1cccc([N+](=O)[O-])c1` is 1.41 µM (active). Same read-out and setting: the entry for `CC(C)NNC(=O)c1ccncc1` is “inactive”.

Regarding `CN(C)[C@@H]1C(=O)C(C(N)=O)=C(O)[C@]2(O)C(=O)C3=C(O)c4c(O)ccc(Cl)c4[C@H](O)[C@H]3C[C@@H]12`, the AC50 entry was “inactive”.

In the case of `c1ccc(CN2CC[C@@H](CNc3ncnc4ccccc34)C2)cc1`, the activity, negative = inhibition was -19.3% [at 11.4 µM].

Regarding `CC(/C=C/c1ccccc1)=N/NC(=O)CNC(=O)c1ccc2c(c1)OCO2`, the AC50 was 6.31 µM (active). On the same count and under the same terms, the entry for `CC(C)CN1CCC2(CC1)CCN(C(=O)c1csnn1)CC2` is “inactive”; for `CCn1ccc(C(=O)NC2C(=O)N3C(C(=O)O)=C(C)CSC23)n1` (stereo not given) it is “inactive”. Turning to `CCCCC1=NN2C(=N)CC(=O)N=C2S1`, the AC50 result was “inactive”. As to `[Cu].[O-]/N=C1/C(=[OH+])Nc2ccccc21.[O-]Nc1c(O)[nH]c2ccccc12`, the activity, negative = inhibition was 1.34% [at 11.4 µM]. Regarding `CCC(=O)Nc1ccc(NC(=O)CSc2nnnn2-c2cccnc2)cc1C`, the half-maximal activity concentration (AC50) is 3.55 µM (active).

For `CC1CN(C(NC(=O)C(C)(C)C)C(Cl)(Cl)Cl)CC(C)O1` (stereo not given), the AC50 result was “inactive”.

With `CCOC(=O)CCN1C(=O)[C@H]2[C@H]3[C@H](O)[C@H](O)C/C(=N/OC[C@@H](O)COCc4ccco4)[C@H]3CC[C@@H]2C1=O`, the activity, negative = inhibition was -22.6% [at 11.4 µM]. Regarding `CCOc1cc2[nH]c(=S)n(CCCC(=O)NCc3ccco3)c(=O)c2cc1OCC`, the concentration at half-maximal activity (AC50) was 3.98 µM (active). The same measure, in the same setting: the figure for `CNc1ncnc2ccc(-c3cccc(NS(C)(=O)=O)c3)cc12` is 12.6 µM (active). The same measure, in the same setting: the figure for `COc1ccc(C(=O)Nc2ccc(Cl)cn2)cc1Cl` is 28.2 µM (active). The same measure, in the same setting: the figure for `COC(=O)[C@@]1(Cc2ccc(F)cc2)[C@@H]2[C@@H](CC(=O)[C@H]2CC(=O)C(=O)N(C)C)CN1C(=O)c1ccccc1` is 6.31 µM (active); for `CCc1ccc2c(c1)c(N=NC1=NC(=O)CS1)c(O)n2CC` it is “inactive”. For the compound `O=c1c2c(-c3cccs3)csc2ncn1-c1ccc(Br)cc1`, the activity, negative = inhibition is -3.71% [at 2.29 µM].

Consider `CCc1ccc(N2C(=O)c3ccc4c5c(ccc(c35)C2=O)CC4)cc1`, for which the AC50 entry is “inactive”. For the compound `Cc1nn(-c2ccc(F)cc2)c(C)c1NS(=O)(=O)c1ccc2ccccc2c1`, the AC50 is 4.47 µM (active).

Regarding `CC(=O)NNC(=O)C(O)(c1ccccc1)c1ccccc1`, the AC50 result was “inactive”. On the same count and under the same terms, the entry for `CC(C)(C)NS(=O)(=O)c1ccc(NC(=O)c2cc(-c3ccccc3)nc3ccccc23)cc1` is “inactive”; for `COc1ccc(CNc2ccnc(-c3ccccc3Cl)n2)c(OC)c1` it is 3.16 µM (active).

With `COC(=O)C(NS(=O)(=O)c1ccc(NC(C)=O)cc1)C(C)C` (stereo not given), the AC50 entry is “inactive”. With `CO[C@H]1COC(=O)C/C=C\[C@H](C)[C@@H](OC)COC(=O)[C@H](Cc2ccccc2)NC(=O)C/C=C\[C@@H]1C`, the AC50 was 3.16 µM (active). As to `NC(N)=N[C@@H]1C(O)[C@H](N=C(N)N)[C@@H](O)C(O)[C@H]1O` (stereo not given in full), the activity, negative = inhibition was 12.2% [at 11.4 µM].

As for `CN(CCCNC(=O)C1CCC(=O)N1Cc1ccccc1Cl)c1ccccc1` (stereo not given), the AC50 is 7.08 µM (active). Same read-out and setting: the figure for `c1ccc2nc(-c3ccncc3)ccc2c1` is 2.82 µM (active). On the same count and under the same terms, the figure for `O=C(CN1C(=O)C2C3C=CC(C3)C2C1=O)Nc1ccc2c(c1)OCCO2` (stereo not given) is 25.1 µM (active).

In the case of `CC1=C(C(=O)OCc2ccccc2)C(c2cccnc2)c2c(n(C)c(=O)n(C)c2=O)N1` (stereo not given), the AC50 was 11.2 µM (active).

Turning to `Cn1c(=O)c2c(ncn2C[C@@H](O)CO)n(C)c1=O`, the activity, negative = inhibition was -3.39% [at 25.6 µM]. As for `COc1ccc(CNC(=O)C2CC(c3cccc([N+](=O)[O-])c3)=NO2)cc1` (stereo not given), the concentration at half-maximal activity (AC50) is 6.31 µM (active). For `N/C(=N\OC(=O)c1cc(-c2ccccc2)nc2ccccc12)c1ccc(Cl)cc1`, the AC50 entry is “inactive”. Take `CCN(CC)CCOC(=O)c1ccc(N)cc1`: the AC50 entry was “inactive”. In the case of `Cc1sc(NC(=O)c2ccco2)c(C(c2cccnc2)N2CCN(C)CC2)c1C` (stereo not given), the activity, negative = inhibition was -28.9% [at 2.29 µM]. Regarding `Cc1ccc(NC(=O)C2CCN(S(=O)(=O)c3c(C)n[nH]c3C)CC2)nc1`, the AC50 entry is “inactive”. Consider `O=C(CON1C(=O)c2ccccc2C1=O)c1ccccc1`, for which the activity, negative = inhibition was -17.5% [at 11.4 µM].

With `COc1ccc(CNc2ncnc3ccc(-c4cccc(NS(C)(=O)=O)c4)cc23)c(OC)c1`, the AC50 was 2 µM (active). Turning to `O=C(c1cnccn1)N1CCC2(CC1)CN(Cc1nccs1)C2`, the AC50 entry was “inactive”. With `CC(C)CN1CCCC2(CCN(C(=O)c3cnccn3)CC2)C1`, the AC50 was 25.1 µM (active). Still for that read-out and setting: the figure for `Cc1nc(NS(=O)(=O)c2ccccc2C)c2c3c(sc2n1)CCC3` is 8.91 µM (active); for `Cn1cnnc1SCC(=O)OCN1C(=O)c2ccccc2C1=O` it is “inactive”. On the same count and under the same terms, the figure for `Nc1nc(CSc2nnnn2-c2ccc(Cl)cc2)nc(N2CCOCC2)n1` is 3.98 µM (active); for `Cc1cccc(N2CC(O)=C(c3nc4ccccc4n3C)C2=N)c1` it is “inactive”. Regarding `CCN(CCCNC(=O)CC(C(=O)N1CCc2ccccc21)n1ccnc1)c1ccccc1` (stereo not given), the AC50 is 0.794 µM (active).

With `CCCOc1ccc(-c2nc(N)n[nH]2)cc1`, the activity, negative = inhibition was 8.08% [at 11.4 µM].

Turning to `CCN(CC)CCNC(=O)c1cc(Cl)c(N)cc1OC`, the AC50 result was “inactive”. Same read-out and setting: the figure for `O=c1c(CCc2ccccc2)nc2cnc(Oc3cccc(Cl)c3)nc2n1C[C@H]1CCCO1` is 0.501 µM (active). On the same count and under the same terms, the figure for `C[C@H]1C2=C3C(CC[C@H]4C(OCc5ccc(F)cc5C(F)(F)F)OC[C@](C)([C@@H]34)N(C(=O)OC(C)(C)C)C2)C(CO)C1CO` (stereo not given in full) is 15.8 µM (active); for `CON1C(=O)C(=O)N(OC)C2CCCCC21` (stereo not given) it is “inactive”. As to `Cc1cc2c(cc1C)NC1=C(N2)O[C@H](c2c[nH]c3ccc(COc4ccccc4)cc23)C1=O`, the AC50 is 3.98 µM (active). The same measure, in the same setting: the entry for `COCCn1c(=O)c(-c2cc(F)cc(F)c2)nc2cnc(N3CCN(C)CC3)nc21` is “inactive”; for `C=CCN1CCc2cc(O)c(O)cc2[C@H](c2ccccc2)C1` it is “inactive”; for `Cc1ccccc1-c1nccc(-n2ccnc2)n1` it is 1 µM (active). Still for that read-out and setting: the entry for `CNC(=S)NNC(=O)COc1ccccc1C` is “inactive”; for `COc1ccccc1NC(=S)NCCc1ccccc1` it is 11.2 µM (active); for `NS(=O)(=O)c1cccc2c1c([N+](=O)[O-])cc1nc(O)c(O)nc12` it is “inactive”. Same read-out and setting: the figure for `COC(=O)[C@@]1(Cc2ccccc2)[C@H]2c3cc(C(=O)N4CCCC4)[nH]c3C[C@H]2CN1C(=O)c1ccccc1` is 2.51 µM (active).

For the compound `CC(=O)c1sc(NC(=O)C(C)C)nc1C`, the AC50 result is “inactive”. For the compound `CCCC(=O)n1nc(-c2cccnc2)nc1N`, the activity, negative = inhibition was 0.62% [at 2.29 µM]. Turning to `N#CCCn1c(=O)c(-c2ccc(F)cc2)nc2cnc(N3CCOCC3)nc21`, the AC50 result was “inactive”. For the compound `CCCC[S@@](=N)(=O)CC[C@@H](N)C(=O)O`, the AC50 result is “inactive”.

For the compound `O=C(O)COc1c(Cl)cc(Cl)c2cccnc12`, the activity, negative = inhibition was -9.36% [at 11.4 µM]. As to `CC(=O)N1CCC(=O)N(C(C)C)c2ccccc21`, the AC50 entry is “inactive”. The same measure, in the same setting: the figure for `COc1ccccc1CCn1c(=O)c(CCc2ccccc2)nc2cncnc21` is 3.16 µM (active). For `N=C(N)SCCc1cnc[nH]1`, the AC50 was 15.8 µM (active).

Consider `COc1cccc(N(CC(=O)Nc2cccc(C(C)=O)c2)S(C)(=O)=O)c1`, for which the AC50 was 11.2 µM (active). On the same count and under the same terms, the entry for `Cc1cc(C)c2c(N)c3ccccc3nc2n1` is “inactive”; for `CCCCN=c1sc(C(=O)OC)cc(=O)n1CCCC` it is “inactive”. As for `COc1ccc(-c2ccc3c(n2)CCCN3C[C@H](O)CN2CCCc3nc(C)c(C)cc32)cc1`, the activity, negative = inhibition was -46.4% [at 11.4 µM]. For `O=C1CSC(c2ccccn2)N1c1ccc(Cl)c(Cl)c1` (stereo not given), the AC50 result is “inactive”.

On to `N#C/C(=C(\O)C(=O)O)c1ccc(-c2cccc3ccccc23)cc1`, for which the activity, negative = inhibition is -22% [at 11.4 µM].

Take `Cn1ccnc1C[C@@](C)(O)c1ccccc1`: the activity, negative = inhibition is -4.26% [at 11.4 µM]. For the compound `O=C(NCc1ccc2c(c1)OCO2)C1CC(c2cccc(Br)c2)=NO1` (stereo not given), the AC50 is 0.708 µM (active).

Regarding `Nc1nc2c(c(=O)[nH]1)CN(CCCN1CCOCC1)CN2`, the activity, negative = inhibition is -5.39% [at 11.4 µM]. For `CON(c1nc(N(C)C)nc(N(C)C)n1)S(=O)(=O)c1ccccc1Cl`, the AC50 is 12.6 µM (active). `CN1CCCC[C@@H]1CCN1CCCCC1`: the activity, negative = inhibition is -2.94% [at 11.4 µM].

As for `O=C(CC(=O)NN=C1CCCC1)NCCc1ccccc1`, the activity, negative = inhibition was 4.31% [at 2.29 µM]. As to `O=C(NC(=S)Nc1nc(-c2ccc(Br)cc2)cs1)c1cccnc1`, the activity, negative = inhibition was -14.3% [at 2.29 µM]. Turning to `O=C(Nc1ccccc1N1CCOCC1)c1ccccc1[N+](=O)[O-]`, the AC50 entry is “inactive”. On to `Cc1ccc(OCCCN2C(=O)C(=O)c3cccc(C)c32)cc1`, for which the AC50 is 15.8 µM (active). The same measure, in the same setting: the figure for `O=C1C2=C(NC(=S)NC2c2ccc(Cl)cc2)NC(c2ccc(Cl)cc2)N1c1ccc(Cl)cc1` (stereo not given) is 2.82 µM (active); for `O=C(COc1ccc(-c2ccccc2)cc1)N/N=C/c1ccccc1Br` it is 14.1 µM (active).

Regarding `Cc1c(N(C)C)c(=O)n(-c2ccccc2)n1C`, the activity, negative = inhibition was -12.7% [at 25.6 µM]. Regarding `CC(=O)c1ccc(S(=O)(=O)NC(=O)NC2CCCCC2)cc1`, the AC50 result was “inactive”.

Consider `CCCCOC(=O)Nc1ccccc1C(=O)OC`, for which the activity, negative = inhibition is 20.6% [at 11.4 µM]. `O=c1sc2ccccc2n1CCCOc1ccccc1`: the AC50 is 17.8 µM (active).

Regarding `CN(C)c1ncc2nc(-c3ccccc3)c(=O)n(CCc3ccccc3)c2n1`, the AC50 entry is “inactive”.

Regarding `c1csc(CNc2ncnc3ccc(-c4ccoc4)cc23)c1`, the AC50 was 7.94 µM (active). With `Cc1ccc(S(=O)(=O)N=Nc2c(O)[nH]c3cc(O)c(C(=O)O)cc23)cc1`, the activity, negative = inhibition was -1.68% [at 11.4 µM].
